Compounds without any hit were thinned out: in the full panel of roughly 79,000, 15% have a hit. Unmarked numbers belong to inactive results. Active and inactive are the calls of the source. Rule as the data show it: active = growth inhibition above about 70%; inactive = the rest.
Assay: NCI Yeast Anticancer Drug Screen. Data for the mlh1 rad18 strain (AID 175)
Details: S. cerevisiae mlh1 rad18 strain growth inhibition; at 50.0 µM; hits give high values
Outline: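 Test agents were incubated with a yeast strain of defined genotype (DNA damage repair defect). Inhibition of growth was derived by comparison with vehicle-exposed cultures.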

| Compound | growth inhibition |
| --- | --- |
| N#CCCN(Cc1ccccc1)CN1C(=O)c2ccccc2C1=O | -10.3% |
| N#Cc1ccc(-n2cccc2)cc1 | -4.5% |
| O=C(O)C(CSC(c1ccccc1)(c1ccccc1)c1ccccc1)Nc1ccccc1[N+](=O)[O-] (stereo unspecified) | 99.2% (active) |
| Cc1ccc[nH]c1=O | 2.4% |
| Cc1nc(N)sc1C(=O)/C=C/c1ccc([N+](=O)[O-])cc1 | 9.45% |
| c1ccc2nc(N3CCCC3)c(N3CCCC3)nc2c1 | -4.85% |
| C/C(=N/Nc1ccc([N+](=O)[O-])cc1[N+](=O)[O-])C(CC(C(=O)NCc1ccccc1)/C(C)=N\Nc1ccc([N+](=O)[O-])cc1[N+](=O)[O-])C(=O)NCc1ccccc1 (stereo unspecified) | 11.8% |
| O=S(=O)(O)c1cc(I)c(O)c2ncccc12 | 45.4% |
| CC/C(Cl)=N\OC(=O)Nc1ccc(C#N)cc1 | -10.4% |
| CC(=O)N(C(C)=O)n1c(Cc2ccc(Cl)cc2)nn(C(C)=O)c1=O | -7.6% |
| CCCSc1ncnc2c1nc(C)n2CO | 0% |
| Cc1ccc(S(=O)(=O)Oc2c(Cl)cc(Cl)cc2Cl)cc1 | 29.8% |
| Cc1cc(C)c2c(=O)c3c(oc2c1)O[C@@](C)(CO)C[C@@H]3c1ccccc1 | 5.2% |
| Cc1ccc(C(=O)CCN2CCOCC2)c(C)c1 | 31% |
| CCN(CC)CCNc1ccc2ncn3c4c(OC)ccc(OC)c4c(=O)c1c23 | 62.1% |
| Nc1cc(Cl)cc2c1nc(NCCO)c1ccccc12 | 56.5% |

From PubChem BioAssay (NCI)
